± gives the standard deviation. The full ranking holds about 3,000 sequences; the median of “pre-steady-state target cleavage rate” is about 0.0079, and the highest 2% start at about 0.2. The list comes from a sample in which the highest values are over-represented; it also holds similar and randomly drawn sequences.
tested on: MILI (PIWIL2) piRISC loaded with piRNA #2 (26 nt); assay: pre-steady-state target cleavage rate (min^-1); MIWI and MILI are mouse PIWI proteins and EfPiwi is from a freshwater sponge; tags in brackets are library labels; higher = faster piRNA-guided slicing of the target; settings: guide: piRNA #2 5'p-UUAGGUAACCCAGUAGAUCCAGAGGA; auxiliary factor: 500 nM mouse GTSF1
Procedure: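 Cleave-'n-Seq: a library of target RNAs (target site embedded in constant flanks, ACAGCATTCCGCGTTAGTGATATCCG... 5' flank; DNA-blocked outside the site) at 0.1 nM was incubated with 1 nM active mouse MILI or MIWI piRISC (synthetic 5'-monophosphorylated piRNA guide) with or without 500 nM mouse GTSF1 at 33 °C for 1 min to 16 h. Uncleaved targets were sequenced and normalised to non-target controls, and the pooled three trials were fitted to a burst-and-steady-state model to give the pre-steady-state cleavage rate (min^-1; k3 is constrained to at most 1e-4). Sequence is the target site only; target names encode pairing extent (gX:gY) and contiguous / 1-mismatch / 2-mismatch / bulge geometry. Fits with R² ≤ 0 are excluded.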

Q: For CUUAAGGACAGGAUCUACUGGGUUACCUAA, which “pre-steady-state target cleavage rate” value is on record?
A: 0.0192 ± 0.013

Q: Which “pre-steady-state target cleavage rate” value does the source give for CUUAAGGAGACCUAGUACGGGUUACCUAA here?
A: < 0.0001

Q: For CUUAUCCUCUGGUUCUACUGGGUUUCCUAA, which “pre-steady-state target cleavage rate” value is on record?
A: 2.2 ± 1.7

Q: With CUUAAGGUCUGGAACUUCUGGGUUACCUAA as the sequence, how does the “pre-steady-state target cleavage rate” value read?
A: 0.0253 ± 0.015

Q: For CUUAUCCUCUGGAUCUACAGGGUUACCUAA, which “pre-steady-state target cleavage rate” value is on record?
A: 0.119 ± 0.016

Q: With CUUAUCCUCUGGAUCUACUGGGUUUCCAAA as the sequence, how does the “pre-steady-state target cleavage rate” value read?
A: 0.134 ± 0.047

Q: Which “pre-steady-state target cleavage rate” value does the source give for CUUAAGCUCUGGAUCUACUGGGUUACGUAA here?
A: 0.0464 ± 0.011

Q: CUUAUCCUCUGAGAUCUACUGGGUUACCUAA was tested. Which “pre-steady-state target cleavage rate” value did it give?
A: 0.106 ± 0.02

Q: How did the “pre-steady-state target cleavage rate” value turn out when CUUAACCUCUGGAUCUAGUGGGAUACCUAA was run?
A: 0.0146 ± 0.0055

Q: CUUAAGCUCUGGAUCUACUGGGUUAACUAA was tested. Which “pre-steady-state target cleavage rate” value did it give?
A: 0.095 ± 0.017

Q: CUUAACCUCUGGAUCUACGGGGUUACCUAA was tested. Which “pre-steady-state target cleavage rate” value did it give?
A: 0.0813 ± 0.012

Q: For CUUAAGCUCUGGAUCCACUGGGUUACCUAA, which “pre-steady-state target cleavage rate” value is on record?
A: 0.0284 ± 0.0092

Q: With CUUAACCUCUGGAACUACUGGGUUACGUAA as the sequence, how does the “pre-steady-state target cleavage rate” value read?
A: 0.118 ± 0.051

Q: Which “pre-steady-state target cleavage rate” value does the source give for CUUAAGGUCUGGCAUCUACUGGGUUACCUAA here?
A: 0.211 ± 0.069

Q: Which “pre-steady-state target cleavage rate” value does the source give for CUUAACGUCUGGAUCUACUGGGUUACCUUA here?
A: 0.0827 ± 0.015

Q: How did the “pre-steady-state target cleavage rate” value turn out when CUUAACCUCUGGAACUUCUGGGUUACCUAA was run?
A: 0.103 ± 0.028

Q: For CUUAUCCUCUGGUUGUACUGGGUUACCUAA, which “pre-steady-state target cleavage rate” value is on record?
A: 0.151 ± 0.031

Q: For CUUAACCUCUGGAUCUACUGGGUUACCAUAA, which “pre-steady-state target cleavage rate” value is on record?
A: 0.13 ± 0.03

Q: For CUUAUCCUCUGGUUCUACUGGGUUACCAAA, which “pre-steady-state target cleavage rate” value is on record?
A: 0.453 ± 0.15

Q: Which “pre-steady-state target cleavage rate” value does the source give for CUUAAGGACUGGAUCUAUUGGGUUACCUAA here?
A: 0.0187 ± 0.0078

Q: Which “pre-steady-state target cleavage rate” value does the source give for CUUAACCUCUGCAUCUACAGGGUUACCUAA here?
A: 0.0773 ± 0.014

Q: How did the “pre-steady-state target cleavage rate” value turn out when CUUAUCCUCUGGAAUCUACUGGGUUACCUAA was run?
A: 0.156 ± 0.035

Q: How did the “pre-steady-state target cleavage rate” value turn out when CUUAAGGAGUGGAUCUACAGGGUUUCCUAA was run?
A: 0.056 ± 0.012

Q: With CUUAAGGAGACCUACUACUGUGGUUACCUAA as the sequence, how does the “pre-steady-state target cleavage rate” value read?
A: < 0.0001

Q: How did the “pre-steady-state target cleavage rate” value turn out when CUUAACCUCUGCAUCUACUGGGUUACCAAA was run?
A: 0.173 ± 0.055

Q: With CUUAUCCUCUGGAUCUACUGGGUUACCUGA as the sequence, how does the “pre-steady-state target cleavage rate” value read?
A: 0.838 ± 0.37

Q: Which “pre-steady-state target cleavage rate” value does the source give for CUUAAGGUCAGGAUCUACUGGGUUACCUUA here?
A: 0.0166 ± 0.0094

Q: CUUAUCCUCUGCUUCUACUGGGUUACCUAA was tested. Which “pre-steady-state target cleavage rate” value did it give?
A: 0.157 ± 0.026

Q: How did the “pre-steady-state target cleavage rate” value turn out when CUUAACCUCUGGUCUACUGGGUUACCUAA was run?
A: 0.333 ± 0.11

Q: With CUUAUCCUCUGGAUGUACUGGGUUACGUAA as the sequence, how does the “pre-steady-state target cleavage rate” value read?
A: 0.0286 ± 0.0078

Q: How did the “pre-steady-state target cleavage rate” value turn out when CUUAAGCUCAGGAUCUACUGCGUUACCUAA was run?
A: 0.0105 ± 0.0058

Q: For CUUAAGGUCUGGACUCUACUGGGUUACCUAA, which “pre-steady-state target cleavage rate” value is on record?
A: 0.0367 ± 0.014

Q: For CUUAUCCUCUGGUUCUACUGGGUAACCUAA, which “pre-steady-state target cleavage rate” value is on record?
A: 0.268 ± 0.097

Q: With CUUAUCCUCUGGAUCUAUGGGUUACCUAA as the sequence, how does the “pre-steady-state target cleavage rate” value read?
A: 0.0334 ± 0.0086

Q: Which “pre-steady-state target cleavage rate” value does the source give for CUUAACCUCUGUAUCUACUGGGUUACCUAA here?
A: 0.071 ± 0.013

Q: With CUUAUCCUCUGGAUCUACUGGGCUUACCUAA as the sequence, how does the “pre-steady-state target cleavage rate” value read?
A: 0.0139 ± 0.005

Q: For CUUAUCCUCUGGAUCUACUGGGUUUACCUAA, which “pre-steady-state target cleavage rate” value is on record?
A: 0.107 ± 0.023

Q: CUUAAGCUCUCGAUCUACUGGGUUACCUAA was tested. Which “pre-steady-state target cleavage rate” value did it give?
A: 0.113 ± 0.019

Q: Which “pre-steady-state target cleavage rate” value does the source give for CUUAACCUCUGGUAGUACUGGGUUACCUAA here?
A: 0.078 ± 0.025

Q: For CUUAAGGAGUGGAUCUACUGGGUUACCGUAA, which “pre-steady-state target cleavage rate” value is on record?
A: 0.0155 ± 0.0079

Q: Which “pre-steady-state target cleavage rate” value does the source give for CUUAAGCUCUGGAUCUACUGGGUUAGCUAA here?
A: 0.094 ± 0.018

Q: How did the “pre-steady-state target cleavage rate” value turn out when CUUAUCCUCUGGAUCAACUGGGUUACCUAA was run?
A: 0.0659 ± 0.012

Q: How did the “pre-steady-state target cleavage rate” value turn out when CUUAUCCUCUGGUUCUACUGGGAUACCUAA was run?
A: 0.188 ± 0.078

Q: For CUUAUCCUCUGGAUCUACUGGGUUACCCUAA, which “pre-steady-state target cleavage rate” value is on record?
A: 0.132 ± 0.049

Q: Which “pre-steady-state target cleavage rate” value does the source give for CUUAACCUCUGGUACUACUGGGUUACCUAA here?
A: 0.256 ± 0.074

Q: For CUUAUCCUCUCCUUCUACUGGGUUACCUAA, which “pre-steady-state target cleavage rate” value is on record?
A: 0.106 ± 0.023

Q: Which “pre-steady-state target cleavage rate” value does the source give for CUUAUCCUCUGGUUCUACUGCGUUACCUAA here?
A: 0.0261 ± 0.0078

Q: CUUAAGCUCUCGGAUCUACUGGGUUACCUAA was tested. Which “pre-steady-state target cleavage rate” value did it give?
A: 0.064 ± 0.015

Q: With CUUAACCUCUGCAUCUACUGGGUUACCUUA as the sequence, how does the “pre-steady-state target cleavage rate” value read?
A: 0.178 ± 0.048

Q: How did the “pre-steady-state target cleavage rate” value turn out when CUUAUCCUCACCAUCUACUGGGUUACCUAA was run?
A: 0.127 ± 0.051

Q: With CUUAUCCUCUGGAUCUACUGGGUUAGCUAA as the sequence, how does the “pre-steady-state target cleavage rate” value read?
A: 0.129 ± 0.025

Q: With CUUAUCCUCUGGUAUCUACUGGGUUACCUAA as the sequence, how does the “pre-steady-state target cleavage rate” value read?
A: 1.05 ± 0.33

Q: For CUUAAGCUCAGGAUCUACUGGGUAACCUAA, which “pre-steady-state target cleavage rate” value is on record?
A: 0.0259 ± 0.0088

Q: Which “pre-steady-state target cleavage rate” value does the source give for CUUAUCCUCUGGAUCUACUGGGAUAGCUAA here?
A: 0.0182 ± 0.0088

Q: With CUUAUCCUCUAGAUCUACUGGGUUACCUAA as the sequence, how does the “pre-steady-state target cleavage rate” value read?
A: 0.224 ± 0.034

Q: How did the “pre-steady-state target cleavage rate” value turn out when CUUAAGCUCUGGCUCUACUGGGUUACCUAA was run?
A: 0.163 ± 0.034

Q: For CUUAAGCUCUGGUUCUACUGGGUUACCUAA, which “pre-steady-state target cleavage rate” value is on record?
A: 0.131 ± 0.027

Q: With CUUAUCCUCUGGUUCUAGUGGGUUACCUAA as the sequence, how does the “pre-steady-state target cleavage rate” value read?
A: 0.134 ± 0.028

Q: For CUUAUCCUGUGGAUCUACUGGGUUACGUAA, which “pre-steady-state target cleavage rate” value is on record?
A: 0.0102 ± 0.0038

Q: For CUUAUCCUCUGGAUGUACUGGGUUACCUAA, which “pre-steady-state target cleavage rate” value is on record?
A: 0.108 ± 0.022

Q: For “CUUAAGGUCUGGAUCUACUGGGUUACCUAU [g2:g23:cont:t1U]”, which “pre-steady-state target cleavage rate” value is on record?
A: 0.101 ± 0.014

Q: Which “pre-steady-state target cleavage rate” value does the source give for CUUAUCCUCUGGAUCUACUGGGUUACCUA here?
A: 0.159 ± 0.032

Q: Which “pre-steady-state target cleavage rate” value does the source give for CUUAUCCUCUGCGAUCUACUGGGUUACCUAA here?
A: 0.0876 ± 0.015

Q: For CUUAUCCUCUGGAUCUACUGGGUUAUCCUAA, which “pre-steady-state target cleavage rate” value is on record?
A: 0.204 ± 0.046

Q: CUUAACCUCUGGAUCUAUUGGGUUACCUAA was tested. Which “pre-steady-state target cleavage rate” value did it give?
A: 0.0785 ± 0.023

Q: Which “pre-steady-state target cleavage rate” value does the source give for CUUAUCCUCUGGAUCUACUGGGUUUCCUAA here?
A: 0.252 ± 0.072

Q: How did the “pre-steady-state target cleavage rate” value turn out when CUUAACCUCUGGACUACUGGGUUACCUAA was run?
A: 0.156 ± 0.037

Q: Which “pre-steady-state target cleavage rate” value does the source give for CUUAACCUCUGGUAUCUACUGGGUUACCUAA here?
A: 0.584 ± 0.19

Q: For CUUAAGGAGGGGAUCUACUGGGUUACCUAA, which “pre-steady-state target cleavage rate” value is on record?
A: 0.0293 ± 0.022

Q: How did the “pre-steady-state target cleavage rate” value turn out when CUUAUCCUCUGGAGUCUACUGGGUUACCUAA was run?
A: 0.175 ± 0.039

Q: With CUUAAGGUGUGGAUCUACUGGGUUACCUUA as the sequence, how does the “pre-steady-state target cleavage rate” value read?
A: 0.0353 ± 0.011

Q: CUUAAGGUCUGGAUCUACUGGGUUACCUGAA was tested. Which “pre-steady-state target cleavage rate” value did it give?
A: 0.0831 ± 0.035

Q: CUUAAGGACUGGAUCUACGGGGUUACCUAA was tested. Which “pre-steady-state target cleavage rate” value did it give?
A: 0.0466 ± 0.013

Q: With CUUAAGGUCUGCAUCUACUGGGUUACCAAA as the sequence, how does the “pre-steady-state target cleavage rate” value read?
A: 0.0157 ± 0.0062

Q: Which “pre-steady-state target cleavage rate” value does the source give for CUUAUCCUCUCGAUCUACUGGGUUACCAAA here?
A: 0.13 ± 0.025

Q: With CUUAUCCUCUGGUCUACUGGGUUACCUAA as the sequence, how does the “pre-steady-state target cleavage rate” value read?
A: 0.983 ± 0.34

Q: With CUUAUCCUCUGCAUCUACUGGGUUACCAAA as the sequence, how does the “pre-steady-state target cleavage rate” value read?
A: 0.408 ± 0.12

Q: Which “pre-steady-state target cleavage rate” value does the source give for CUUAAGGUCAGGUUCUACUGGGUUACCUAA here?
A: 0.0166 ± 0.0093
